Laboratory results taken from the supplement of paper PMC6555819.

tested on: VDR:RXRa (NR concentration 270 nM, RXRa partner concentration 90 nM); assay: PBM binding z-score (relative to random genomic background probes); higher = stronger binding; sequences stand for … in GC…GCGATTGACAGCGTAGAATGAAGG
Summary of the method: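 Binding buffer was PBS pH 7.4 with 2% milk, 0.02% Triton X-100, 1 mM DTT, 0.2 mg/mL BSA and 0.4 mg/ml salmon testes DNA. In it, ligand-free nuclear receptor dimers were incubated 1 h on custom Agilent 4×180K protein-binding microarrays carrying double-stranded probes. Antibodies against each partner (one per run) detected binding, and z-scores were calculated against random background probes after regression normalization of scanned fluorescence.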

Sequence | PBM binding z-score
CGAACTAGGTTAAGGACAGTGAATCTCCGCACGC | -0.159
CATACAGGGTCAGCTAGGCGAGAGTAGGGACGGC | 2.57
ACAGACAGGTGATGTAGGTAACTCAGGCTATCAT | -0.00251
TGAATGAGGTTATAAGATCAGGTAACGTTGCAAA | 1.14
TCTCGGAGGACACGAAAGGTCAGAGCTCGACATC | 3.28
TCTCGGAGGACACGAAGGTCAGAGCATTCCAGAG | 2.31
ATATGTAGGTTAAGGATCATTCAGGTTGGTTCGC | 1.45
CAAACTAGGTCAAGAGGTAAAAGTCCGCTTCCCG | 2.17
TCTCGGCGGACACGAAAGGTCAGAGCTCGACATC | 2.19
AGAACGAGGGCAATGAGTTGATATCACGGGTGGC | 5.09
CCTACTGGGCCATTCAGACGTCATTGATCATATG | -0.521
TTACCAAGGTGAGCTGAGTTCGTTGATCCAACTC | 4.86
TCTTGTAGATCAAAGGTTAAGAACGCCGAAGCCT | 1.47
TCTCGGAGGACACGAAGGTCAGACCTTTCCAGAG | 2.45
ATCTCTAGGGAAAAGTTCAGTGAATCCCGAGGAT | 0.557
CCTAGGAGGACAACAGGAGGTCAGAGCTGCCAGA | 2.09
CCGACTGGGGCCGAAAGGTTACCATACCATCCGG | 0.789
CAAACTAGGTGAAGAGGTCAAAGTCCGCTTCCCG | 4.67
CCGACTGGGGCATAAGGTCACCATAAGCCAGCCC | 3.15
CCTGGTTGGTCAAGGTCACACACGCTATAGGTAC | 4.37

Sequence | PBM binding z-score
AATACAGGGTCACTAGGCCAGGGTAGGTACGAAT | 4
GCTGCTAGGTCAGGTTGGTCAGCGAACGGGTACG | 0.566
CAAACTAGGTCAAGAGGTCAAAGTACGCTTCCCG | 6.22
AGAATGAGGTTATTAAGATCAGGTAATTGCGGTC | 2.82
TATCCTAGGTCATTGGGCCAGTATAGTACGCATC | 3.04
TCTATTAGATGATTAGGGCAACCGAAACAGCGGA | 0.44
ATCTCTAGGTCAGACTCAGTTCAGTGAAGAACGC | 3.36
CGTCCAAGGTCGGCAGGTCAGTGAAAGCGACGTG | 1.28
TGAATGAGGTTAAAGAGCAGGGAACGTGGCGTCG | 1.4
CCTGGCAGGCCAATCTGGGTCACTCAAGGCTTGA | 0.406
CCTTACGGGTCATTGACAGGTTATAGCATTTGGA | 4.11
AGAATGAGTTTAAGATCAGGGAAACAGAATACAT | 0.803
CCTACTGGGCCATTCAGAGGTAATTGATCATATG | -0.36
TCTGCTAGGTCAGTTGGTCAGCTATCGAGCTGCC | 0.206
CCTACTGGGCTATCAGGTCATTGATATCAACGTT | 1.36
CAAACTGGGTCAAGAGGTCAAAGTCCGCTTCCCG | 6.19
CGTCCACGGTCAGCAGGTCAGTGAAAGCGACGTG | 0.107
TCTTGTAGATCAAATGTTAAGAAAGCCGAAGCCT | 0.366
GCTGCTAGGTCAACTGATGGTCCGCTAAAGCTCG | 1.31
CCGATTGGGGCAGAAAGGTTACCATACCATCCGG | 0.707
